Assay outcomes as filed in PubChem BioAssay.
CBX7 AlphaScr: CBX7 chromodomain binding inhibitors, primary screen, biochemical, AlphaScreen. AlphaScreen His6-CBX7 / biotin-H3K27me3 peptide binding; stronger effect = lower value. Chromobox protein homolog 7 (Homo sapiens), O95931. 66,000 tested, 1.1% active. normalised signal (fraction of DMSO) (no concentration beside the values); in the data active = normalised signal below about 0.5
Target sequence (O95931 whole entry, looked up): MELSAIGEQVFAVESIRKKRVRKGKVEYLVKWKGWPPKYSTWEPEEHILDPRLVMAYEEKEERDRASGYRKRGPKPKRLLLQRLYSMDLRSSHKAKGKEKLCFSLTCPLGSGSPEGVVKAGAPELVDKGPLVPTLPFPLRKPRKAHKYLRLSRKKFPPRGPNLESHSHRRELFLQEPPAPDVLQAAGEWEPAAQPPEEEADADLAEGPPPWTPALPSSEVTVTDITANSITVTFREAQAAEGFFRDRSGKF
Each line names hits and unclear results; the compound was inactive in the other large screens; ! = not active in a repeat. This is one part of a sample in which hits are shown more often than they occur.

FC(F)(F)C(F)(F)C(F)(F)c1nnc2ccc(NCc3ccccc3)nn12	none
COc1ccccc1NCC(O)Cn1c2ccc(Br)cc2c2cc(Br)ccc21 (stereo unspecified)	none
CCc1ccc(NC(=O)CSc2nccn2-c2cccc(OC)c2)cc1	none
CCCCOc1ccc(-c2nc3c(C(=O)OC)c[nH]n3c2NC2CCCCC2)cc1	CBX7 AlphaScr 0.19
C=CCN(CC=C)S(=O)(=O)c1ccc(C(=O)Nc2nnc(C3CC3)o2)cc1	CBX7 AlphaScr 0.00398
CCOc1ccc(NCc2nc3ccccc3n2CCOc2ccc(C)cc2)cc1	none
CCCOc1ccc(C(C)(O)CN2CCOCC2)cc1 (stereo unspecified)	none
Cn1c(=O)c2c(ncn2CC(=O)N2CCC(Cc3ccccc3)CC2)n(C)c1=O	none
COc1ccc(-c2nc(Nc3cccc4ccccc34)sc2-c2ccccc2)cc1	none
CCn1cnc2cc(NCc3ccc(OC)c(OC)c3)ccc21	none
CN1CCCc2c(n(Cc3ccccc3)c3ccccc23)C1=O	none
COC(=O)c1ccc(N2C(=O)CC(NCCN3CCOCC3)C2=O)cc1 (stereo unspecified)	none
O=C(Nc1nnc(-c2ccccc2Cl)o1)c1ccc(S(=O)(=O)N2CCOCC2)cc1	CBX7 AlphaScr 0.052
COc1ccc(-n2ccnc2SCC(=O)Nc2cccc(C)c2)cc1	none
CCn1cnc2cc(NCc3ccc(Br)cc3)ccc21	none
CC1CN(S(=O)(=O)c2ccc(C(=O)Nc3nnc(-c4ccccc4Cl)o3)cc2)CC(C)O1 (stereo unspecified)	CBX7 AlphaScr 0.041
O=C(Nc1ccc(Br)cc1)c1ccccc1C(=O)c1ncc[nH]1	none
COc1ccc(Cl)cc1NC1c2ccccc2C(=O)N1Cc1ccccc1 (stereo unspecified)	none
CCOc1ccccc1NC(=O)c1sc2ncn(CC(=O)N(CC)CC)c(=O)c2c1C	none
CCOCCCNC(=O)C1CCCN(c2nc3ccc(OCC)cc3s2)C1 (stereo unspecified)	none
Cc1nc2c(-c3cccc(Br)c3)c[nH]n2c(=O)c1Cc1ccccc1	none
Cc1ccc(C)c(NCC(O)Cn2c3ccccc3c3ccccc32)c1 (stereo unspecified)	none
O=S(=O)(c1ccc(Cl)cc1)c1nc(-c2ccccc2F)oc1N1CCCCC1	none
CCn1c(COc2cccc3cccnc23)nnc1SCC(=O)OC	none
Cc1nccn1CCC(=O)NCCc1ccc(Cl)cc1	none
Cc1c(C)n(CC(O)CNC2CCCCC2)c2ccccc12 (stereo unspecified)	none
Cc1ccc2[nH]c(C)c(CCNS(=O)(=O)c3ccc(F)cc3)c2c1	CBX7 AlphaScr 0.452
Cc1ccc(NC2c3ccccc3C(=O)N2c2ccc(Cl)cn2)cc1F (stereo unspecified)	none
CCC1Oc2ccc(Cl)cc2N(CC(=O)NCCC2=CCCCC2)C1=O (stereo unspecified)	none
CC(=O)NCCNC(=O)CCc1nc2sc3c(c2c(=O)[nH]1)CCCC3	none
Cc1ccc([N+](=O)[O-])cc1-c1[nH]c(-c2ccc(F)cc2)nc1-c1ccccc1	CBX7 AlphaScr 0.48
c1ccc(-c2nnc(Nc3ccccn3)c3ccccc23)cc1	none
CCOc1ccc(CNC(=O)CN2C(=O)COc3ccc(C(C)(C)C)cc32)cc1OC	none
O=C(CSCc1cnn(-c2ccccc2)c1-n1cccc1)NC1CCCC1	none
COc1ccccc1-c1nnc(NC(=O)c2ccc(S(=O)(=O)N3CCCC(C)C3)cc2)o1 (stereo unspecified)	none
CCOC(=O)c1ccc(NS(=O)(=O)c2ccc3c(c2)CCN3C(C)=O)cc1	none
Cc1cc(C)n(-c2nc3ccccc3nc2Nc2ccc(N3CCCCC3)cc2)n1	CBX7 AlphaScr 0.42
COc1ccc(C(CC(=O)c2ccco2)Sc2cccc3cccnc23)cc1OC (stereo unspecified)	CBX7 AlphaScr 0.005
Nc1c2c(nc3ccccc13)N(c1ccc(Cl)c(Cl)c1)CC2	none
CCCCn1c(CCNC(=O)c2cccc(C)c2)nc2ccccc21	none
CCCCCc1ccc(-c2ccc(-c3noc(-c4ccccc4Cl)n3)cc2)cc1	none
CCc1nnc(NC(=O)c2ccc(S(=O)(=O)N(C)Cc3ccccc3)cc2)o1	CBX7 AlphaScr 0.431
COc1ccc(-c2nnc(NC(=O)c3ccc(S(=O)(=O)N(C)Cc4ccccc4)cc3)o2)cc1	CBX7 AlphaScr 0.0078
Clc1ccc(-c2nc(-c3ccccc3)c(-c3ccccc3)[nH]2)cc1Cl	none
CCOc1ccc(NC(=O)N(Cc2cccnc2)Cc2ccccc2Cl)cc1	none
CCCN(CCC)S(=O)(=O)c1ccc2c(c1)CCN2C(=O)C1CCC1	none
Cc1cccc(NC(=O)CSc2nccn2-c2ccc(Cl)cc2)c1	CBX7 AlphaScr 0.45
CCCCNC(=O)c1sc2ncn(CC(=O)Nc3cccc(C(F)(F)F)c3)c(=O)c2c1C	none
O=C(Nc1ccc(Cc2ccncc2)cc1)c1ncn[nH]1	CBX7 AlphaScr 0.058
CCCN(CCC)S(=O)(=O)c1ccc2c(c1)N(CC(=O)NCCc1ccccc1)C(=O)CS2	none
CCN(C(=O)c1ccc(CNc2c(N3CCC(C)CC3)c(=O)c2=O)cc1)c1ccc(OC)cc1	none
CCCN1CCN(CCCNC(=O)C2CCCN(c3nc4ccc(OCC)cc4s3)C2)CC1 (stereo unspecified)	none
CCOC(=O)c1cnc2c(C)cccc2c1Nc1ccc(C(=O)O)cc1	none
CCOC(=O)c1cnc2c(C)cc(C)cc2c1Nc1ccc(C)cc1	none
Cc1ccc2c(c1)N(C(C)C(=O)NCc1ccccn1)C(=O)CO2 (stereo unspecified)	CBX7 AlphaScr 0.25
COC(=O)c1ccc(C(=O)NCCc2c(C)[nH]c3ccc(OCc4ccccc4)cc23)cc1	none
O=C(Nc1ncc(Cc2cccc(Cl)c2)s1)c1csc2c1CCCC2	none
O=C(Nc1ccccc1)c1cc(S(=O)(=O)N2CCCc3ccccc32)cs1	none
Cc1cccc(S(=O)(=O)Nc2cccc(-c3cn4ccccc4n3)c2)c1	none
Cc1ccc(OCc2nc3ccccc3n2Cc2ccccc2)cc1	none
CCOC(=O)c1cnc2c(C)cc(C)cc2c1Nc1ccc(OCC)cc1	none
C=CCc1ccccc1OCC(O)CN1CCN(c2ccc(C)cc2)CC1 (stereo unspecified)	CBX7 AlphaScr 0.251
CCCN1CCCc2cc(CN(CCCN3CCOCC3)C(=O)Nc3ccccc3)ccc21	none
CCc1ccc(NC(=O)N(CCN2CCOCC2)Cc2ccc3c(c2)CCCN3CC)cc1	none
Cc1ccc(Nc2c(-c3ccccc3)nc3ccccn23)cc1	none
COc1ccc(C(=O)Nc2c3c(nn2-c2ccc(F)cc2)CSC3)cc1	none
Cc1ccccc1NC(=O)c1nc[nH]c1C(=O)Nc1ccccc1C	none
COc1cc(Nc2nc(-c3ccc(C4CCCCC4)cc3)cs2)c(OC)cc1Cl	CBX7 AlphaScr 0.459!
COc1ccc(CN2C(=O)c3cccnc3C2Nc2ccc(C)cc2)cc1 (stereo unspecified)	none
COc1ccc(NC2c3ccccc3C(=O)N2Cc2ccccc2)cc1Cl (stereo unspecified)	none
CCC(C)(C(=O)NC1CCCC1)N(C)C(=O)c1ccc(=O)[nH]c1 (stereo unspecified)	none
